Smad3 FoxH1 inh = inhibitors of human Smad3 transcription factor binding; 88,000 compounds, 0.29% hits; P84022; inhibition, % at 25 µM; TR-FRET Smad3/Dy647-FoxH1 peptide binding, europium anti-His; AID 630;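 active = compounds that reduce the energy-transfer binding signal between the protein and its labelled peptide by more than half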;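 note: 0% = Smad3 plus labelled peptide maximal FRET and 100% = peptide-only background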
TNAP act mid DEA = activates human TNAP at intermediate phosphate acceptor concentration. P05186. purified TNAP, CDP-star luminescence, 100 mM DEA, 30 min; hits give high values; scale: 0 levamisole-inhibited, 1 vehicle-only enzyme. activation factor at 20 µM. 64,000 tested, under 10 active. AID 813;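 active = activation factor of at least 2 at 20 µM, relative to controls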
Cav32 inh = human Cav3.2 channel inhibition, primary screen. B-score at 10 µM. AID 449739. 100,000 compounds, 4% hits. Cav3.2-expressing cells, Fluo-4 calcium fluorescence FDSS; hits give low values. O95180;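 active = single-dose well whose peak fluorescence ratio is a statistical outlier from its plate by either plate-standardised score or position-corrected B-score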
Target sequence (O95180 whole entry, looked up): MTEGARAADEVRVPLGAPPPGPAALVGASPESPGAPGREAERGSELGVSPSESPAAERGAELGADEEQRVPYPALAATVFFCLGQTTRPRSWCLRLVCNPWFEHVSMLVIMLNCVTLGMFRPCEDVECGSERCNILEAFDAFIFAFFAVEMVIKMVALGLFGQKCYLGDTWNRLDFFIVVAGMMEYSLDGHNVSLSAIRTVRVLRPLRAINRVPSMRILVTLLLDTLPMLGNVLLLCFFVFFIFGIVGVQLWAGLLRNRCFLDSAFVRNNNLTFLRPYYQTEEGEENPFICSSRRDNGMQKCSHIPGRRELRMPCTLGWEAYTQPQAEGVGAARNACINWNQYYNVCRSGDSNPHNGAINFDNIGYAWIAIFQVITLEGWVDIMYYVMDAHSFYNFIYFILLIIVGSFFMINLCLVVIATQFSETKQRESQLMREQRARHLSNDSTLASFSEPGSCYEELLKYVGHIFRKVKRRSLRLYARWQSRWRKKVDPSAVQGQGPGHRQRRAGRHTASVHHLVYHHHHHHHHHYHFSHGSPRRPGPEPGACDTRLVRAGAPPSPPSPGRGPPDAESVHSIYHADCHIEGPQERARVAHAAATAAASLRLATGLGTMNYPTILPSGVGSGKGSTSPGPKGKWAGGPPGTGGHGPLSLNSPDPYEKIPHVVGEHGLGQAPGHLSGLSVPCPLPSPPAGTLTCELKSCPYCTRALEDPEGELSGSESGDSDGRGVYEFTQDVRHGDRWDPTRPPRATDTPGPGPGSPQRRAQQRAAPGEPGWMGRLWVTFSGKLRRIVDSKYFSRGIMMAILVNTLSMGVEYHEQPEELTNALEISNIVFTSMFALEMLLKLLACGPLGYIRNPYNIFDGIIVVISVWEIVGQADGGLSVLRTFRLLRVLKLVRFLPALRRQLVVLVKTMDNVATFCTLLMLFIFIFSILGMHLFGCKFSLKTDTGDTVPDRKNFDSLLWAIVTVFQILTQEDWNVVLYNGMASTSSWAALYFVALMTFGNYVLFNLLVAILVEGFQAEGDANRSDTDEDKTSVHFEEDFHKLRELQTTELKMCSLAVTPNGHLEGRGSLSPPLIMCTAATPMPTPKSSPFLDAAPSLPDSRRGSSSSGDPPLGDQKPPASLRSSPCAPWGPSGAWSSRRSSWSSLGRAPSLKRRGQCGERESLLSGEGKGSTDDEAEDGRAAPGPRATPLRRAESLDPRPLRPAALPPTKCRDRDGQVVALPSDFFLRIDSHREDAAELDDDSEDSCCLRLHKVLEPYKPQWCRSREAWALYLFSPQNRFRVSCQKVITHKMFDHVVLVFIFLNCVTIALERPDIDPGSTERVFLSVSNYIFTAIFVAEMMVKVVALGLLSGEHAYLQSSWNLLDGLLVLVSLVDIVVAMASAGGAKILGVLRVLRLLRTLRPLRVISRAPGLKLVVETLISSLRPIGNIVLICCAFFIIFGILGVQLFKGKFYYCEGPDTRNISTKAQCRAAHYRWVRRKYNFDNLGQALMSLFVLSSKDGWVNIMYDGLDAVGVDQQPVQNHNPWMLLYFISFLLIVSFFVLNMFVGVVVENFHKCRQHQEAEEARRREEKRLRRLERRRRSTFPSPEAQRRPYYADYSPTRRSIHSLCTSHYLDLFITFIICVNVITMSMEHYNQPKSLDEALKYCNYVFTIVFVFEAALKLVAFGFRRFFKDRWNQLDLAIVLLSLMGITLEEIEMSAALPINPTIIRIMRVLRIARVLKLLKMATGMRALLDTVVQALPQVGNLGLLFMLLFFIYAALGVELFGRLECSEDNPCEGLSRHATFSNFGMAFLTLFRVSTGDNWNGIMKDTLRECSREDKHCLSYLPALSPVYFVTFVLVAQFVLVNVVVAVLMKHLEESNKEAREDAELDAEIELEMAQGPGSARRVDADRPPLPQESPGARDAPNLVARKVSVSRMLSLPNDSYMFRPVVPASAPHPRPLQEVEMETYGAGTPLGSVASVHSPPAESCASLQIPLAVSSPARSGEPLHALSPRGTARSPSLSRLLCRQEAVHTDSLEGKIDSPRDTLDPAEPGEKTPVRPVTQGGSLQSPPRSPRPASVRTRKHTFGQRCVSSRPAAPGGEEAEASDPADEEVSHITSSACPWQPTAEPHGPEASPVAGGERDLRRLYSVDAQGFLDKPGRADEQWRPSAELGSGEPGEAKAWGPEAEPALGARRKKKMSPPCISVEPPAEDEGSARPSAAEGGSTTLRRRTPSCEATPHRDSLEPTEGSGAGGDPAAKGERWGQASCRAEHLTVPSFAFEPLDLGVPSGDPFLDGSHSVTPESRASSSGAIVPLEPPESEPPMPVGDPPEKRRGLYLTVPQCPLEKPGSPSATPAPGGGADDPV
PostGolgi ctrl = inhibits growth of the yeast control strain; efflux-deficient yeast background strain, growth absorbance A615, 16 h; inhibition, % at 10 µM; 98,000 compounds, 5% hits
DAT uptake mod = modulates human dopamine transporter uptake under cocaine | Q01959 | LLC-PK1 hDAT cells, [14C]-dopamine uptake with cocaine IC80; actives deviate in either direction | B-score at 10 µM | 110,000 compounds, 1.3% hits;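 active = Z score or B-score, a plate-position-corrected score, falls beyond the plate's 99.7% confidence bounds, in either direction; inactive = both scores lie inside the 99.7% bounds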;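 note: scored against the spread of the other compound wells on the same plate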
PostGolgi yeast = growth inhibition of a yeast mutant, post-Golgi transport screen; inhibition, % at 10 µM; post-Golgi transport phenotypic cell assay; 98,000 compounds, 0.9% hits;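 note: yeast cells grown in 1536-well plates; yeast grown about 18 h at 30C before absorbance read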
The depositor's hits bear a star; nt = no result shown. The list is not random: actives were taken first. Their share in the collection is about 8.7%. Cut-off read from the data, not from the text of the source, unless noted: active = inhibition above about 30%; inactive = the rest.

SMILES | Smad3 FoxH1 inh | TNAP act mid DEA | Cav32 inh | PostGolgi ctrl | DAT uptake mod | PostGolgi yeast
c1ccc2nc3ccccc3nc2c1 | nt | nt | -4.4* | nt | -1.1 | nt
CCOc1cccc(-c2nc(C(N)=O)c3[nH]c(=O)n(-c4cccc(Cl)c4)c3n2)c1O | nt | 1.1 | 0.65 | 5 | -0.27 | -1
O=C(CN1CCOCCOCCOCC1)Nc1ccccc1 | nt | nt | 0.12 | 1 | -0.15 | -4
COc1cccc(/C=N/Nc2nc(Nc3ccccc3)nc(-n3nc(C)cc3C)n2)c1O | nt | nt | nt | 58* | 0.11 | 0
O=C(CSc1nc(-c2ccccc2)cc(=O)[nH]1)NCc1ccc2c(c1)OCO2 | 13 | 1 | 0.48 | -3 | 0.7 | 1
Cc1[nH]nc(-c2ccc(O)c(C)c2O)c1-c1cnn(-c2ccccc2)c1 | -2 | 0.9 | -0.91 | 8 | 0.46 | -11
O=C(c1ccc(Cl)c(Cl)c1)N1CCC(=O)N(C(COCc2cccc(C(F)(F)F)c2)Cc2ccccc2)CC1 (stereo not given) | nt | nt | -2.6 | nt | -0.57 | nt
COc1ccc(S(=O)(=O)Cc2ccc(C(=O)N3CCN(c4ccccn4)CC3)o2)cc1 | 7 | 0.9 | 0.35 | 13 | -0.49 | -10
CSc1nnc(-c2ccccc2)o1 | -4 | 0.9 | 0.58 | 16 | -0.27 | 4
CCN(CC)c1ccc(-c2nc3cnccn3c2NC2CCCC2)cc1 | 10 | nt | -6.2* | 35* | 1.9 | -8
CC(=O)Nc1cccc(-c2csc(Nc3ccccn3)n2)c1 | nt | nt | -1.9 | 12 | 2.5* | -15
Cc1ccc(Oc2c(C=O)c3ccccc3n2C)cc1 | nt | nt | -1.2 | 33* | 0.88 | 7
CCN1CCCC1CNC(=O)C(=O)Nc1ccc(OC)cc1 (stereo not given) | nt | nt | 0.22 | 42* | -0.58 | -18
C=CCn1c(SCn2nnc3ccccc3c2=O)nnc1-c1ccc(Br)cc1 | -8 | 0.9 | -1.5 | 19 | 0.23 | 24
COc1ccc(/C=N/OCC(=O)N2CC3(C)CC2CC(C)(C)C3)cc1OC (stereo not given) | nt | nt | 0.022 | 8 | 2.8* | -9
CCOc1cc(/C=N/NC(=O)COc2ccccc2C)ccc1OC(=O)c1cccs1 | nt | nt | -1.6 | -6 | 0.73 | -4
Cc1c(Cc2ccccc2)c(=O)oc2c(C)c(OCc3nn[nH]n3)ccc12 | 5 | 0.9 | -3.6 | 1 | 0.23 | 31*
Nc1c(-c2ccc(Cl)cc2)cnn1-c1cccc([N+](=O)[O-])c1 | nt | nt | 0.88 | -9 | -3* | 12
COc1ccc(O)c(C(=O)c2cnc3onc(C)c3c2)c1 | 11 | nt | -1.8 | -8 | 0.91 | -27
O=C(c1cccs1)N1CCc2c([nH]c3ccccc23)C1c1ccc(Cl)cc1 (stereo not given) | nt | nt | -2.6 | 30* | -0.042 | 1
CC1(C)CC(=O)C2=C(C1)OC1=C(C(=O)CC(C)(C)C1)C2c1ccc(O)cc1O | 25 | 0.8 | -4.7* | -5 | -1.1 | 3
COc1ccccc1CN(Cc1nc2ccccc2c(=O)[nH]1)S(=O)(=O)c1ccc(C)cc1 | 0 | nt | 0.012 | 14 | -1.6 | -2
O=C(O)c1ccc2c3c(ncnc13)-c1ccccc1C2=O | 9 | 0.8 | nt | 16 | nt | 19
Cc1ccc(CSCCNC(=O)CSCc2ccc([N+](=O)[O-])cc2)cc1 | nt | nt | -4.3* | 26 | 1.1 | 2
COc1cc(OC)c(OC)cc1CN(C)CCc1ccccn1 | 0 | 0.9 | nt | 7 | 0.16 | -2
SMILES | Smad3 FoxH1 inh | TNAP act mid DEA | Cav32 inh | PostGolgi ctrl | DAT uptake mod | PostGolgi yeast
Cc1ccccc1Oc1cccc(C(=O)/C(C#N)=C/N(C)C)c1 | 3 | nt | -0.92 | 2 | -1.4 | 21
Cc1ccc(C(=O)Nc2ccccc2-c2ccccc2)o1 | 6 | nt | -2.2 | 35* | -0.051 | 6
COc1ccc(CN2CCCCCC2)c(C)c1C | 5 | 1 | 0.029 | nt | -0.13 | nt
CCOC(=O)C1CCN(c2c(NCc3ccc(C(=O)NC4CCCC4)cc3)c(=O)c2=O)CC1 | -9 | nt | -0.011 | 1 | -1.9 | -1
CCCC(=O)Nn1cnc2c(c1=O)C1(CCCCC1)Cc1ccccc1-2 | 0 | nt | -1.5 | 35* | 0.67 | -1
Cc1ccc(-c2csc3ncnc(N4CCN(C(=O)c5ccccc5)CC4)c23)cc1 | -4 | nt | -3.3 | 32* | 2.2 | 7
CC(=O)Nc1ccccc1-c1nc2ccc(C(=O)N3CCN(c4cccc(C)c4)C(C)C3)cc2[nH]c1=O (stereo not given) | 16 | nt | -0.34 | 1 | -0.058 | 2
COCCCn1c2nc3ccccc3nc2c2c(=O)n(-c3ccccc3OC)c(C)nc21 | 7 | 0.9 | nt | 10 | nt | 4
O=C(COc1ccccc1)Nc1cccc(-c2nc3cc4ccccc4cc3[nH]2)c1 | nt | nt | -2.1 | 20 | 0.46 | 45*
Cn1c(=O)c2c(ncn2CC(=O)N2CCN(c3ccc(F)cc3)CC2)n(C)c1=O | -2 | 0.9 | 0.98 | 8 | 0.86 | 4
COc1cccc(-c2nc(CS(=O)CC(=O)NCc3ccc4c(c3)OCO4)c(C)o2)c1 (stereo not given) | -16 | 1 | -5* | 4 | 0.52 | 3
COc1cc2c(cc1NC(=O)c1cccc([N+](=O)[O-])c1C)oc1ccccc12 | nt | nt | -0.59 | 25 | -0.44 | 2
O=C(NCCCN1CCCC1=O)c1cccc(C(F)(F)F)c1 | -3 | 1 | 1.6 | 35* | 0.37 | -5
CCOC(=O)c1cnc(-n2nc(C)cc2C)nc1Nc1ccc(OC)cc1 | nt | nt | nt | 21 | -0.35 | 5
Cc1cc(C)c2c(-n3cccc3)c(C(=O)NNS(=O)(=O)c3ccccc3)sc2n1 | nt | nt | -1.5 | 22 | 0.73 | 2
Cc1nn(Cc2ccccc2)c(C)c1NC(=O)c1noc2c1CCc1ccccc1-2 | 0 | nt | -6.3* | 18 | 0.54 | -11
COc1ccc(-c2nc(C#N)c(N3CCCCCC3)o2)cc1OC | -3 | 0.8 | -0.62 | 34* | 2.5 | 13
Cc1nc(CS(=O)(=O)c2ccc(Cl)cc2)cc(Sc2ccc(Cl)cc2)n1 | nt | nt | -5.3* | 7 | 0.018 | -6
CCCCCCCCCCCCN1[C@@H](CC(C)=O)c2cc(F)ccc2S1(=O)=O | nt | nt | -0.62 | nt | 0.38 | nt
N#CC(c1ccccc1)(c1ncc(C(F)(F)F)cc1Cl)N1CCOCC1 (stereo not given) | nt | nt | nt | 4 | nt | 8
C/C=C1\COC(C(=O)NCCCN2CCCC2=O)(C(F)(F)F)C=C1C=C(C)C (stereo not given) | nt | nt | 1.3 | nt | 0.6 | nt
N#Cc1c(NC(=O)COC(=O)C2CC3C=CC2C3)oc(-c2ccccc2)c1-c1ccccc1 (stereo not given) | -13 | 0.8 | -6* | 15 | -1.8 | 7
Cc1cccc(C(=O)NNC2=C(C(=O)C(F)(F)F)CCC2)c1O | -19 | nt | -8* | 5 | 0.11 | 10
CCOC(=O)c1cnc(-n2nc(C)cc2C)nc1NCc1ccc2c(c1)OCO2 | 3 | 0.9 | -0.9 | 12 | -7* | 22
Cc1ccc(OCC(=O)Nc2sc3c(c2C#N)CCC3)cc1 | nt | nt | -0.26 | -7 | -0.27 | 15

Bioassay records from PubChem BioAssay.
